Compound activity from PubChem.
The list is not random: actives were taken first. Their share in the collection is about 6.3%.
ATXN2 expr inh = reduces ATXN2 reporter expression in HEK-293 cells. HEK-293 ATXN2-luciferase reporter, luminescence, 24 h. Potency, µM (titrated, usually from 57 µM), inactives show top-dose activity change, negative = inhibition, usual class: inhibitors. 360,000 compounds, 0.72% hits. AID 1745845; also: % is scaled to controls: 0 for no effect and ±100 for the full control effect; nearly all actives have a fitted effect of over 55% in size
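qHTS (up to 57 uM final) was run with 24 h compound exposure of reporter cells at 37 °C. Each well was multiplexed: SteadyGlo luminescence measured ATXN2-luciferase expression after a fluorogenic Gly-Phe-AFC viability readout (25 uM final).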
RORgamma inh = ROR gamma (mouse) transcription inhibition | P51450 | Drosophila S2 Gal4-RORgamma UAS-luciferase reporter, 20 h | Potency, µM (series often up to 53.6 µM), inactives show at the highest dose activity change, negative = inhibition, hits mostly inhibitors | 310,000 compounds, 5.4% hits | AID 2551; also: % is scaled to controls: 0 for no effect and ±100 for the full control effect; nearly all actives have a fitted effect of over 60% in size
Target sequence (P51450 whole entry, looked up, the tested form may be a part): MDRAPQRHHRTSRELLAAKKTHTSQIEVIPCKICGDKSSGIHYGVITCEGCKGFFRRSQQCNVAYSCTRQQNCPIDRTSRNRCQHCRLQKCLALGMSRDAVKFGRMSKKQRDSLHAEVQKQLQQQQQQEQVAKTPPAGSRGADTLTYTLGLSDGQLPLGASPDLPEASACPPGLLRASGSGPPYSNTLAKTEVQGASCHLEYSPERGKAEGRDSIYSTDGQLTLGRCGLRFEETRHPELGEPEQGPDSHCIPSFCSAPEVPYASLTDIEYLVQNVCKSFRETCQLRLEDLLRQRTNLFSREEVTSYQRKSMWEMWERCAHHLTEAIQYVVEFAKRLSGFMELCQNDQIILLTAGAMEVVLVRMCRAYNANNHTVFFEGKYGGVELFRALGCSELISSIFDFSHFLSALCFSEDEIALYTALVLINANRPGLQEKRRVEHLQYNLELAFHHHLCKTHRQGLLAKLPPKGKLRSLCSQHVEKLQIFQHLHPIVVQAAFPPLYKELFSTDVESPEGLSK
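Stable Schneider cell line, Gal4 DNA-binding domain fused to ROR gamma, UAS-luciferase. Cmpd 1 hr RT → CuSO4 700 uM final → 20 hr RT → luciferase reagent 10 min → luminescence.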
ATXN viability = reduces viability in counter-screen for ATXN expression inhibitors | S2 cells (HEK-293 line with an ATXN2-luciferase reporter) viability, CellTiter-Fluor protease fluorescence, 24 h | 400,000 compounds, 0.49% hits | Potency, µM (titrated, usually from 56.7 µM), actives largely listed as cytotoxic | AID 651635; also: nearly all actives have a fitted effect of over 40% in size
VP16 counter = inhibits Gal4-VP16 luciferase reporter, ROR gamma counter-screen; Drosophila S2 Gal4-VP16 UAS-luciferase, luminescence, 20 h; Potency, µM (doses to about 53.6 µM), inactives show top-dose activity, negative = inhibition, usual class: inhibitors; 310,000 compounds, 3.5% hits;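 also: Gal4-VP16 expression switched on by copper sulfate through the metallothionein promoter; % is scaled to controls: 0 for no effect and ±100 for the full control effect; nearly all actives have a fitted effect of over 50% in size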
TGFb inhibitor = blocks TGF-b signaling. HepG2 CAGA-GFP TGF-b/SMAD3 reporter, GFP fluorescence, 18 h; TGF-beta stimulated, 500 pg/mL final. Potency, µM (titrated, usually from 46.1 µM), for the others: top-dose activity, negative = inhibition, usual class: inhibitors. 410,000 compounds, 1.2% hits. AID 588855; also: % is scaled to controls: 0 for no effect and ±100 for the full control effect; nearly all actives have a fitted effect of over 65% in size
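GFP signal (ex488/em500-530) from TGF-beta-stimulated HEPG2 CAGA-GFP cells, 500 pg/mL final, 18 h at 37 degrees C in DMEM plus 1% FBS, normalized to unstimulated and DMSO-stimulated controls.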
HepG2 viability = counter-screen for TGF-b inhibitors: cytotoxicity in HepG2 cells. AID 588856. HepG2 CAGA-GFP viability, ATP luminescence, 18 h. 410,000 compounds, 0.76% hits. Potency, µM (highest dose often 46.1 µM), for inactives: at the top dose activity change, negative = cytotoxicity, most hits filed as cytotoxic
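CellTiter-Glo luminescence gave cytotoxicity after 18 hours at 37 degrees C. The cells were HepG2 CAGA-GFP in 1% FBS DMEM, stimulated with 500 pg/mL TGF-beta after compound addition. %Activity was normalised to no-cell wells (complete cell-killing) and DMSO (no toxicity), and curves were fitted and classified.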
* marks the source's active call; other numbers are inactive results; i = inactive; ? = inconclusive; / = not tested or not shown; [ ] = dose if it differs, or a comment. Calls follow the shape of the dose curve; as a rule, active = well fitted curve in the direction sought with a large enough effect; inconclusive = small, poorly fitted or top-dose-only effect, or another doubt; inactive = no such curve, though single readings can be large; an effect the other way counts as inactive or inconclusive. Potency is read from the fitted curve at half-maximal effect.

SMILES | ATXN2 expr inh | RORgamma inh | ATXN viability | VP16 counter | TGFb inhibitor | HepG2 viability
Cc1ccc(CNc2nc(CN3CCN(C=O)CC3)nc3ccccc23)o1 | / | / | i | / | / | /
O=Cc1cc(N=Nc2cccc(C(=O)O)c2)ccc1O | 2.8% | -4.9% | i | -6.3% | -13.9% | -42.5%
Cc1cccc(NC(=O)CCC(=O)c2cccs2)n1 | 16.3% | / | i | / | -5.1% | -20.3%
COc1cccc(Nc2ncc3nc(CCc4ccccc4)c(=O)n(Cc4cccs4)c3n2)c1 | / | 2.1% | / | -14.1% | / | /
COC(=O)c1c(C)cc(C)n2c1nc1ccccc12 | -5.7% | 10µM* | i | -5.9% | -12.7% | -5.6%
O=C(/C=C/c1ccccc1Cl)Nc1ccccc1 | 65.1% | 2µM* | ? | ? | 5.3% | -44.2%
N#C/C(=C\c1cccs1)C(=O)c1ccccc1Cl | ? | ? | ? | 7.94µM* | ? | -82.2%
COc1ccc(OCC(=O)N/N=C2/C=C(C)CC2)cc1 | 5.1% | -38.8% | i | 8.2% | 1.4% | -2.2%
CN(C)S(=O)(=O)c1ccc(NC(=O)/C=C/c2ccccc2Cl)cc1 | -18.3% | 0.501µM* | ? | -9.9% | ? | -30.3%
Cc1ccc(NS(=O)(=O)c2ccc(C(=O)N3CCN(c4ncccn4)CC3)cc2)cc1 | -28.5% | -44.8% | / | 1.26µM* | -25.1% | -3.8%
CC1CCCN(S(=O)(=O)c2ccc(CN3C(=O)c4cccnc4C3=O)cc2)C1 (centres undefined) | 5.4% | 8.9% | i | 0.6% | -8.5% | -14.2%
COc1ccc(-c2nnc(SCC(=O)c3ccc(O)cc3O)o2)cc1 | 3.5% | 5.62µM* | i | ? | -5.4% | -10.6%
O=C(Nc1ccc(Br)cc1F)c1cnn2c1NC(=C1CC1)C=C2C(F)F | / | / | / | / | 25.1% | 21.5%
CCCN(CCC)S(=O)(=O)c1ccc(C(=O)Nc2nnc(-c3cc(OC)cc(OC)c3)o2)cc1 | ? | 0.159µM* | i | 0.282µM* | -3.5% | -30.3%
CC1CCCN(S(=O)(=O)c2ccc3c(c2)CCN3C(=O)CCC(=O)O)C1 (centres undefined) | -2.0% | / | i | / | 1.0% | -3.5%
Cc1cc(O)c2ccccc2c1O | 8.91µM* | -12.1%[10 µM] | ? | ? | / | /
O=C(N/N=C/c1ccc(C(F)(F)F)cc1)c1ccc(O)cc1 | 4.3% | 1.78µM* | i | 4.47µM* | -19.1% | -20.0%
CC(C)c1onc(-c2c(Cl)cccc2Cl)c1COc1ccc(/C=C/c2cccc(C(=O)O)c2)c(Cl)c1 | / | -44.9% | / | 5.62µM* | / | /
CC(=O)Oc1ccc(C(=O)Nc2ccc(C3(C#N)CCCC3)cc2)cc1 | / | 0.355µM* | ? | 0.398µM* | 6.7% | -54.3%
O=C(CCl)N(c1ccccc1)C1CCS(=O)(=O)C1 (centres undefined) | ? | 17.8µM* | / | ? | ? | 12.6µM*
CCOc1cc(NC(=S)NCC(C)C)c(OCC)cc1NC(=O)c1ccco1 | -29.4% | 5.01µM* | i | 7.94µM* | -1.1% | -5.0%
CC(C)NC(=O)N1[C@H](c2cccs2)[C@@H](C)C(=O)[C@@H](C)[C@@H]1c1cccs1 | 12.0% | / | i | / | -12.7% | -20.2%
Cc1ccc2nc(-c3ccc(NC(=O)COC(=O)c4ccco4)cc3)sc2c1 | -19.6% | 0.398µM* | i | 7.08µM* | 10.8% | 0.8%
O=C(N/N=C/c1ccco1)C1CC1(c1ccccc1)c1ccccc1 (centres undefined) | -2.7% | 0.355µM* | i | ? | 1.4% | 1.3%
Cc1ccc(-c2cc(-c3ccccc3)[nH]c(=S)c2C#N)cc1 | 33.9% | ? | i | ? | -9.8% | 15.7%
Nc1[nH]c(C(=O)c2ccccc2)c(-c2ccc(Cl)cc2Cl)c1C(=O)c1ccc(Br)cc1 | 13.1% | / | i | / | / | /
CCOc1ccc(/C=N/Nc2nc(C)cs2)c(O)c1 | 255.4% | 1.41µM* | ? | 2.24µM* | ? | -38.6%
CS(=O)(=O)c1ccccc1-c1nnc(NC(=O)COc2ccc(Cl)cc2)o1 | -14.9% | / | i | / | -12.1% | -9.8%
CCn1c2ccccc2c2cc(CN3CCN(S(=O)(=O)CC)CC3)ccc21 | / | 40.5% | / | -4.1% | / | /
